Records with an inconclusive call do not appear. Calls of active or inactive are those of the source. The call rests on the fitted dose curve; in most records, active means well fitted curve in the direction sought with a large enough effect; inconclusive means small, poorly fitted or top-dose-only effect, or another doubt; inactive means no such curve, though single readings can be large; an effect the other way counts as inactive or inconclusive.
What was measured:
[1] = qHTS for compounds that reverse cellular toxicity of Amyloid beta (A-beta) peptide in yeast: LOPAC Validation Assay (AID 720559); conditions: yeast expressing A-beta; series mostly up to 46.1 µM;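 further: plate controls were DMSO for no effect and equimolar ferric chloride plus clioquinol rescue for full effect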
Procedure, shortened: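 Yeast cells expressing toxic A-beta were combined with pinned compounds in growth medium and incubated 48 hr at 30 C. Growth was read as absorbance at 600 nm and normalized to DMSO and to an equimolar FeCl3/clioquinol positive control.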

[2] = qHTS for Activators of Parkin Expression: LOPAC Validation Assay (NLuc Reporter) (AID 720572); conditions: Parkin promoter NanoLuc reporter cells, luminescence; series mostly up to 46.1 µM
Procedure, shortened: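 NLuc signal, read 10 min after reagent and following a prior FLuc read, is normalized to DMSO (0) and positive controls (100%). Cells: neuronal Parkin-promoter coincidence reporter line; compounds tested 7-point, 24 h, 37 C, 5% CO2.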

[3] = qHTS for Activators of Parkin Expression: LOPAC Validation Assay (FLuc Reporter) (AID 720573); conditions: Cell line, PRKN promoter firefly luciferase reporter, vehicle wells = 0, positive control = 100%; series mostly up to 46.1 µM
Procedure, shortened: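 Neuronal cell line stably carrying FLuc/NLuc coincidence reporter under Parkin promoter; cells plated 24 h, then compounds added in 7-point dose response for 24 h at 37 C. FLuc luminescence read; normalized to DMSO and positive control (100%).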

[4] = target: T1, Hexokinase-4 (Homo sapiens) + Glucokinase regulatory protein (Homo sapiens) (UniProt P35557+Q14397); test: qHTS assay for inhibitors of recombinant human GCK-GKRP interaction: Diaphorase-coupled assay (AID 743205); conditions: G6PDH/diaphorase resorufin fluorescence; series mostly up to 57.5 µM
Procedure, shortened: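 GST-GCK (10 nM) with FLAG-GKRP (10 nM), 5 mM glucose and 0.4 mM ATP in pH 7.6 Hepes; compounds preincubated 20 min with substrate. G6PDH/diaphorase coupling converts resazurin to resorufin, read kinetically (ex 525/em 590 nm) for 30 min.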

[5] = target: T1, Hexokinase-4 (Homo sapiens) + Glucokinase regulatory protein (Homo sapiens); test: qHTS assay for inhibitors of recombinant human GCK-GKRP interaction: ADP-Glo assay (AID 743206); conditions: ADP-Glo luminescence, 60 min, 0% = vehicle-only wells with enzyme present; series mostly up to 76.9 µM;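 further: plate controls were DMSO plus enzyme for no effect and no enzyme for full effect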
Procedure, shortened: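 Pin-transferred compounds meet a 15 nM GST-GCK/15 nM FLAG-GKRP/2 uM S6P mix (dispense concentrations). ATP is then added to 0.4 mM final with 5 mM glucose, and the reaction runs 60 min at room temperature. ADP is quantified luminescently.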

[6] = target: T1, Hexokinase-4 (Homo sapiens) + Glucokinase regulatory protein (Homo sapiens); test: qHTS assay for inhibitors of recombinant human GCK-GKRP interaction: HTRF assay (AID 743207); conditions: recombinant GCK-GKRP HTRF binding, 60 min; series mostly up to 57.5 µM;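 further: 0% = DMSO with GCK present and -100% = DMSO wells lacking GCK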
Procedure, shortened: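 GST-GCK and FLAG-GKRP (5 nM each) were combined with 2 uM S6P in pH 7.1 Hepes/MgCl2/KCl/DTT buffer, then compound and anti-FLAG XL665/anti-GST K antibodies were added. After 60 min at room temperature, HTRF 665/615 nm emission was read.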

[7] = qHTS Assay for Identifying Gametocytocidal Compounds (AID 743244); further: potency means the concentration at half of the fitted maximal effect;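 on max response: on the % scale 0 is the no-effect control and ±100 the full control effect; actives lower the fluorescent signal which means gametocytes are killed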; conditions: P. falciparum 3D7 stage III-V gametocytes, alamarBlue, 72 h; max response: stronger effect = lower value
Procedure, shortened: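 Using 20,000 stage III–V 3D7 gametocytes per well, compounds were incubated 72 h under 37 °C/5% CO2. Viability was then assessed by 24 h alamarBlue reduction, measured fluorometrically at 525/598 nm.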

[8] = qHTS assay for measurement of the activity of small molecule inhibitors on Zika virus induced Caspase-3 activity in human iPSC derived neural progenitor cells (hNPCs) (AID 1224857); conditions: hNPCs ZIKV-induced caspase-3/7, Caspase-Glo luminescence, 6 h; series mostly up to 45.7 µM; further: nearly all actives have a fitted effect of over 65% in size; further: potency means the concentration at half of the fitted maximal effect
Procedure, shortened: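 After overnight (16–20 h) culture at 350 cells/well, hNPCs get compound, then ZIKV 2 FFU/cell one hour later. Six hours on, Caspase-Glo 3/7 is added and luminescence measured.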

T1 sequence (P35557 whole entry, looked up): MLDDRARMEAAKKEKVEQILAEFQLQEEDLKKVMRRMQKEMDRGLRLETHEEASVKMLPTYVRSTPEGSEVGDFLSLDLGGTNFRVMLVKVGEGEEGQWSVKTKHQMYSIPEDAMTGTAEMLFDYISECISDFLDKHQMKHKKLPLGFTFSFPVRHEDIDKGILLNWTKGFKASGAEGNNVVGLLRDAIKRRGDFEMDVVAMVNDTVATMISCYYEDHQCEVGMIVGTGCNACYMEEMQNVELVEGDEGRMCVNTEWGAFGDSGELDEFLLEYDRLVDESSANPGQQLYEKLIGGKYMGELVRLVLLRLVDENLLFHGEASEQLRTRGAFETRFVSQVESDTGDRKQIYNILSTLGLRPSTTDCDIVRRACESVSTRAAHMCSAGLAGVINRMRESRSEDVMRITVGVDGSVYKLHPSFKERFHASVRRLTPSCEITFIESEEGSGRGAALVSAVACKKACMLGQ
T1 sequence (Q14397 whole entry, looked up): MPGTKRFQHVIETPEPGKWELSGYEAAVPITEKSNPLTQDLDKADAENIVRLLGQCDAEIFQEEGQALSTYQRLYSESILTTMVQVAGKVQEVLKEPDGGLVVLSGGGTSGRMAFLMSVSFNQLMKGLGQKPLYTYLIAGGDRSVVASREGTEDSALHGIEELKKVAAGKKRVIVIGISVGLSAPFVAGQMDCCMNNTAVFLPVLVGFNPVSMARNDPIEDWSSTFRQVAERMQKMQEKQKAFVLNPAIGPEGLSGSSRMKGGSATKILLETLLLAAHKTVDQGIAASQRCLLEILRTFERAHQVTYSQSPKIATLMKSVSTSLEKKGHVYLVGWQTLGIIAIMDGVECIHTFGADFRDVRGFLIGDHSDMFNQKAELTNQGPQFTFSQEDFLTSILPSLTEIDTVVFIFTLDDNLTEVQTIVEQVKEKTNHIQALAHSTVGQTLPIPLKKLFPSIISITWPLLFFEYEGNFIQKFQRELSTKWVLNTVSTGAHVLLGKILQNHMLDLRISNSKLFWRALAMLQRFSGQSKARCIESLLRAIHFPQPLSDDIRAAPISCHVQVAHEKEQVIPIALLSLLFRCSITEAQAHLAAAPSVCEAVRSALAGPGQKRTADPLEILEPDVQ

NNC(=O)c1ccc(O)cc1
inactive: outcome [1] | Potency [2] | outcome [3] | Potency [4] | outcome [5] | outcome [6] | max response [7] 7.91% | Potency [8]

O=S1(=O)N(CCN2CC=C(c3c[nH]c4cc(F)ccc34)CC2)c2cccc3c2N1CCC3
inactive: outcome [1] | Potency [2] | outcome [3] | Potency [4] | outcome [5] | outcome [6] | Potency [8]

NCC(O)c1cc(O)c(O)cc1F (configuration not stated)
inactive: outcome [1] | Potency [2] | outcome [3] | Potency [4] | outcome [5] | outcome [6] | max response [7] 20.1% | Potency [8]

CN(C(=O)Cc1ccc(Cl)c(Cl)c1)C(CN1CCCC1)c1cccc(OCC(=O)O)c1 (configuration not stated)
inactive: outcome [1] | Potency [2] | outcome [3] | Potency [4] | outcome [5] | outcome [6] | max response [7] 13% | Potency [8]

CCCN1CCC[C@@H](c2cccc(O)c2)C1
inactive: outcome [1] | Potency [2] | outcome [3] | Potency [4] | outcome [5] | outcome [6] | max response [7] 21.7% | Potency [8]

CC(C)(C)c1o[nH]c(=O)c1CC(N)C(=O)O (configuration not stated)
inactive: outcome [1] | Potency [2] | outcome [3] | Potency [4] | outcome [5] | outcome [6] | max response [7] 2.4% | Potency [8]

CCCN(CCC)C1Cc2cc(OC)c(OC)cc2C1
inactive: outcome [1] | Potency [2] | outcome [3] | Potency [4] | outcome [5] | outcome [6] | max response [7] 13.4% | Potency [8]

CO[C@H]1CC=C2CCN3CCC4=C(CC(=O)OC4)[C@]23C1
inactive: outcome [1] | Potency [2] | outcome [3] | Potency [4] | outcome [5] | outcome [6] | max response [7] -3.4% | Potency [8]

c1ccc2c(c1)[I+]c1ccccc1-2
active: Potency [7] 166 nM
inactive: outcome [1] | Potency [2] | outcome [3] | Potency [4] | outcome [5] | outcome [6] | Potency [8]

CCCC[N+]1(C)C2CC(OC(=O)[C@H](CO)c3ccccc3)CC1C1OC12 (some centres not stated)
inactive: outcome [1] | Potency [2] | outcome [3] | Potency [4] | outcome [5] | outcome [6] | Potency [8]

CC(N)Cc1c[nH]c2ccc(O)cc12 (configuration not stated)
inactive: outcome [1] | Potency [2] | outcome [3] | Potency [4] | outcome [5] | outcome [6] | max response [7] 20.7% | Potency [8]

C[N+]1(C)CCc2cc3c(cc2[C@H]1[C@@H]1OC(=O)c2c1ccc1c2OCO1)OCO3
inactive: outcome [1] | Potency [2] | outcome [3] | Potency [4] | outcome [5] | outcome [6] | max response [7] 19.2% | Potency [8]

CCCCCCCCCCCCCC(=O)O[C@@H]1[C@@H](C)[C@@]2(O)[C@@H](C=C(CO)C[C@@]3(O)C(=O)C(C)=C[C@@H]23)C2C(C)(C)[C@@]21OC(C)=O (some centres not stated)
inactive: outcome [1] | Potency [2] | outcome [3] | Potency [4] | outcome [5] | outcome [6] | max response [7] -2.77% | Potency [8]

COC(=O)N1CCN(C(=O)Cc2ccc(Cl)c(Cl)c2)C(CN2CCCC2)C1 (configuration not stated)
inactive: outcome [1] | Potency [2] | outcome [3] | Potency [4] | outcome [5] | outcome [6] | max response [7] 14.6% | Potency [8]

C=CCN1C[C@@H](C)N([C@H](c2ccc(C(=O)N(CC)CC)cc2)c2cccc(OC)c2)C[C@@H]1C
inactive: outcome [1] | Potency [2] | outcome [3] | Potency [4] | outcome [5] | outcome [6] | Potency [8]

CCOC(=O)c1ncn2c1[C@@H]1CCCN1C(=O)c1cc(OC)ccc1-2
inactive: outcome [1] | Potency [2] | outcome [3] | Potency [4] | outcome [5] | outcome [6] | max response [7] -1.18% | Potency [8]

CNc1ccc2oc(C[C@H]3O[C@@]4(CC[C@H]3C)O[C@H]([C@H](C)C(=O)c3ccc[nH]3)[C@H](C)C[C@H]4C)nc2c1C(=O)O
active: Potency [7] 2350 nM
inactive: outcome [1] | Potency [2] | outcome [3] | Potency [4] | outcome [5] | outcome [6] | Potency [8]

CC1(C(=O)O)C2CCC(O2)C1(C)C(=O)O (configuration not stated)
inactive: outcome [1] | Potency [2] | outcome [3] | Potency [4] | outcome [5] | outcome [6] | max response [7] -9.57% | Potency [8]

CCCN1CCc2cc(O)cc3c2[C@H]1Cc1ccc(O)c(O)c1-3
active: Potency [7] 2510 nM
inactive: outcome [1] | Potency [2] | outcome [3] | Potency [4] | outcome [5] | outcome [6] | Potency [8]

C[N+](C)(C)CC#CCN1CCCC1=O
inactive: outcome [1] | Potency [2] | outcome [3] | Potency [4] | outcome [5] | outcome [6] | max response [7] -2.31% | Potency [8]

CN1CC[C@@]2(C)c3cc(OC(=O)Nc4ccccc4)ccc3N(C)[C@@H]12
active: Potency [7] 1120 nM | Potency [8] 10000 nM
inactive: outcome [1] | Potency [2] | outcome [3] | Potency [4] | outcome [5] | outcome [6]

N=C(N)c1ccc(CS(=O)(=O)F)cc1
inactive: outcome [1] | Potency [2] | outcome [3] | Potency [4] | outcome [5] | outcome [6] | max response [7] 2.02% | Potency [8]

NC(C(=O)O)c1cc(=O)[nH]o1 (configuration not stated)
inactive: outcome [1] | Potency [2] | outcome [3] | Potency [4] | outcome [5] | outcome [6] | max response [7] 7.64% | Potency [8]

COc1ccc2[nH]cc(CCN)c2c1
inactive: outcome [1] | Potency [2] | outcome [3] | Potency [4] | outcome [5] | outcome [6] | max response [7] 15.8% | Potency [8]

C[N+](C)(C)CCOC(=O)CBr
inactive: outcome [1] | Potency [2] | outcome [3] | Potency [4] | outcome [5] | outcome [6] | max response [7] 20.4% | Potency [8]

— PubChem BioAssay (NCATS)
